# Assay results published in paper PMC5540273 (PLoS ONE, 2017).
# System: WNK1
# Settings: concentration: 1 μM, replicates: in singlicate; n = 1
# 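Further: KINOMEscan kinase panel screen.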
row,Compound,%Inh [%]
1,O=C(NCCNc1ccnc(Nc2ccc(F)cc2)n1)Nc1ccc2c(c1)OCO2 [GSK1379882],5
2,O=C(NCc1cccs1)c1cc(C(=O)c2c(Cl)cccc2Cl)c[nH]1 [GW823670],0
3,Cc1ccc(-c2ccc3c(ccc4sc5c(c43)NC[C@@H](C)N=C5N(C)C)n2)cn1,0
4,Cc1cc(Nc2nc(-c3cccc(C)n3)nc3ccccc23)ccn1 [GW872411],0
5,Nc1nc(-c2ccccc2F)c(-c2ccnc3ccccc23)s1 [GW560459],11
6,COc1ccc(-c2cc3c(C)nc(N)nc3n([C@H]3CC[C@H](O)CC3)c2=O)cn1,0
7,OCCCNc1nccc(-c2c(-c3cccc(C(F)(F)F)c3)nn3cc(C(F)(F)F)ccc23)n1 [GW630813],0
8,CN(C)c1cc(-c2ccc3c(N)n[nH]c3c2)nc(N)n1 [GSK2219329],3
9,Cl.c1ccc(Cn2cnc3cc(Nc4ncnc5ccccc45)ccc32)cc1 [GW272142],2
10,Cc1cccc(-c2cc(-c3c[nH]nc3-c3ccccn3)ccn2)c1 [GW679395],11
11,CCC(=O)c1c(-c2ccccc2)c2cc(Cl)ccc2c(=O)n1Cc1cc(S(C)(=O)=O)n(CCC(C)(C)O)n1,0
12,Cc1nnc(-c2ccc(C)c(-c3ccc(C(=O)O)cc3)c2)o1 [GW608005],30
13,COc1cc2nccc(Nc3ccc(OCc4ccc(NC(C)=O)cc4)cc3)c2cc1OC.Cl [GW440135],2
14,COC(=O)c1c(-c2ccccc2)c2cc(Br)ccc2c(=O)n1Cc1ccc(NC(=O)CCC(=O)O)cc1,0
15,Cc1nc(N(C)[C@H]2CN(C(=O)CC#N)CC[C@H]2C)c2cc[nH]c2n1,0
16,COc1cc2ncn(-c3cc(OCc4ccncc4)c(C(N)=O)s3)c2cc1OC [GSK336313],7
17,CCC(=O)c1c(-c2ccccc2)c2cc(Cl)ccc2c(=O)n1Cc1cc(S(C)(=O)=O)n(CC(N)=O)n1,0
18,CCS(=O)c1ccc(-c2coc3ccc(-c4nnc(C)o4)cc23)cc1 (stereo not drawn),0

row,Compound,%Inh [%]
1,COc1ccc(-c2cc3c(C)nc(N)nc3n([C@H]3CC[C@H](OCCO)CC3)c2=O)cn1,0
2,CC(C)(C)c1ccc(C(=O)Nc2cn3cc(-c4ccccc4)ccc3n2)cc1,0
3,COc1cc(Nc2nccc(N3CCC(NC(=O)C4COc5ccccc5O4)C3)n2)cc(OC)c1OC (stereo not drawn) [GSK1379761],1
4,CN1C(=O)C(Nc2ccccc2)=C(c2ccccc2)C1=O [SB-300079],0
5,COc1ccc(-n2cnc3c(N)ncnc32)cc1 [SKF-97236],11
6,CCc1ccc(-c2ccc3c(c2)-c2nn(C)cc2S(=O)(=O)N3C)cc1,6
7,Cc1ccc(Oc2ccc(Nc3ncnc4cc[nH]c34)cc2C)cn1,0
8,O=C(Nc1n[nH]c2nc(-c3ccccc3)c(Br)cc12)C1CC1 [SB-708998],2
9,Cc1ccccc1COc1cc(-n2cnc3cc(Cl)ccc32)sc1C(N)=O [GW813349],0
10,COc1cc(OC)cc(-c2cc3cnc(N)nc3nc2NC(=O)NC(C)(C)C)c1,0
11,COc1cc(Nc2nccc(N3CCC(NC(=O)C(C)c4ccc(Cl)cc4)C3)n2)cc(OC)c1OC (stereo not drawn) [GSK1379757],9
12,CCCC(=O)Nc1n[nH]c2ncc(-c3cccc4ccccc34)cc12 [SB-642057],12
13,COc1ccc(-c2coc3ccc(-c4nnc(SCc5cccc(C#N)c5)o4)cc23)cc1,0
14,Cc1nnc(-c2ccc3ncn(-c4ccc(S(C)=O)cc4)c3c2)o1 (stereo not drawn),0
15,O=C1NC(=O)C(c2ccccc2)=C1Nc1cccc(O)c1 [SB-390534],0
16,Nc1ncnc2c1ncn2-c1cccc2ccccc12 [SKF-97184],15
17,COc1ccc(Nc2nccc(N3CCC(NS(=O)(=O)c4ccc(NC(C)=O)cc4)C3)n2)cc1 (stereo not drawn) [GSK1379729],24
18,COc1cc2ncn(-c3cc(OCc4ccc(S(C)(=O)=O)cc4)c(C(N)=O)s3)c2cc1OC [GW869979],0

# System: WNK2
# Settings: concentration: 1 μM, replicates: in singlicate; n = 1
row,Compound,%Inh [%]
1,O=C(NCCNc1ccnc(Nc2ccc(F)cc2)n1)Nc1ccc2c(c1)OCO2 [GSK1379882],18
2,O=C(NCc1cccs1)c1cc(C(=O)c2c(Cl)cccc2Cl)c[nH]1 [GW823670],0
3,Cc1ccc(-c2ccc3c(ccc4sc5c(c43)NC[C@@H](C)N=C5N(C)C)n2)cn1,0
4,Cc1cc(Nc2nc(-c3cccc(C)n3)nc3ccccc23)ccn1 [GW872411],0
5,Nc1nc(-c2ccccc2F)c(-c2ccnc3ccccc23)s1 [GW560459],7
6,COc1ccc(-c2cc3c(C)nc(N)nc3n([C@H]3CC[C@H](O)CC3)c2=O)cn1,0
7,OCCCNc1nccc(-c2c(-c3cccc(C(F)(F)F)c3)nn3cc(C(F)(F)F)ccc23)n1 [GW630813],0
8,CN(C)c1cc(-c2ccc3c(N)n[nH]c3c2)nc(N)n1 [GSK2219329],0
9,Cl.c1ccc(Cn2cnc3cc(Nc4ncnc5ccccc45)ccc32)cc1 [GW272142],21
10,Cc1cccc(-c2cc(-c3c[nH]nc3-c3ccccn3)ccn2)c1 [GW679395],22
11,CCC(=O)c1c(-c2ccccc2)c2cc(Cl)ccc2c(=O)n1Cc1cc(S(C)(=O)=O)n(CCC(C)(C)O)n1,31
12,Cc1nnc(-c2ccc(C)c(-c3ccc(C(=O)O)cc3)c2)o1 [GW608005],0
13,COc1cc2nccc(Nc3ccc(OCc4ccc(NC(C)=O)cc4)cc3)c2cc1OC.Cl [GW440135],16
14,COC(=O)c1c(-c2ccccc2)c2cc(Br)ccc2c(=O)n1Cc1ccc(NC(=O)CCC(=O)O)cc1,26
15,Cc1nc(N(C)[C@H]2CN(C(=O)CC#N)CC[C@H]2C)c2cc[nH]c2n1,0
16,COc1cc2ncn(-c3cc(OCc4ccncc4)c(C(N)=O)s3)c2cc1OC [GSK336313],0
17,CCC(=O)c1c(-c2ccccc2)c2cc(Cl)ccc2c(=O)n1Cc1cc(S(C)(=O)=O)n(CC(N)=O)n1,0
18,CCS(=O)c1ccc(-c2coc3ccc(-c4nnc(C)o4)cc23)cc1 (stereo not drawn),3

row,Compound,%Inh [%]
1,COc1ccc(-c2cc3c(C)nc(N)nc3n([C@H]3CC[C@H](OCCO)CC3)c2=O)cn1,0
2,CC(C)(C)c1ccc(C(=O)Nc2cn3cc(-c4ccccc4)ccc3n2)cc1,0
3,COc1cc(Nc2nccc(N3CCC(NC(=O)C4COc5ccccc5O4)C3)n2)cc(OC)c1OC (stereo not drawn) [GSK1379761],19
4,CN1C(=O)C(Nc2ccccc2)=C(c2ccccc2)C1=O [SB-300079],0
5,COc1ccc(-n2cnc3c(N)ncnc32)cc1 [SKF-97236],19
6,CCc1ccc(-c2ccc3c(c2)-c2nn(C)cc2S(=O)(=O)N3C)cc1,0
7,Cc1ccc(Oc2ccc(Nc3ncnc4cc[nH]c34)cc2C)cn1,0
8,O=C(Nc1n[nH]c2nc(-c3ccccc3)c(Br)cc12)C1CC1 [SB-708998],0
9,Cc1ccccc1COc1cc(-n2cnc3cc(Cl)ccc32)sc1C(N)=O [GW813349],0
10,COc1cc(OC)cc(-c2cc3cnc(N)nc3nc2NC(=O)NC(C)(C)C)c1,0
11,COc1cc(Nc2nccc(N3CCC(NC(=O)C(C)c4ccc(Cl)cc4)C3)n2)cc(OC)c1OC (stereo not drawn) [GSK1379757],0
12,CCCC(=O)Nc1n[nH]c2ncc(-c3cccc4ccccc34)cc12 [SB-642057],6
13,COc1ccc(-c2coc3ccc(-c4nnc(SCc5cccc(C#N)c5)o4)cc23)cc1,0
14,Cc1nnc(-c2ccc3ncn(-c4ccc(S(C)=O)cc4)c3c2)o1 (stereo not drawn),0
15,O=C1NC(=O)C(c2ccccc2)=C1Nc1cccc(O)c1 [SB-390534],0
16,Nc1ncnc2c1ncn2-c1cccc2ccccc12 [SKF-97184],0
17,COc1ccc(Nc2nccc(N3CCC(NS(=O)(=O)c4ccc(NC(C)=O)cc4)C3)n2)cc1 (stereo not drawn) [GSK1379729],38
18,COc1cc2ncn(-c3cc(OCc4ccc(S(C)(=O)=O)cc4)c(C(N)=O)s3)c2cc1OC [GW869979],58
